Assay results reported in PubChem BioAssay AID1851 (National Center for Advancing Translational Sciences (NCATS), 2009).
Several values for one entry are separate records, joined by “and”; a condition that tells them apart may be missing. Equal entries are not always repeated. Out of some 16,000 compounds screened, about 5,700 (36%) were called active. Not shown: some 24% with an inconclusive outcome. The call rests on the fitted dose curve; in most records, active means well fitted curve in the direction sought with a large enough effect; inconclusive means small, poorly fitted or top-dose-only effect, or effect the other way; inactive means no such curve, though single readings can be large or run the other way. The list shows a part of the results. A structure can be active in one record and inactive in another.

target: Cytochrome P450 1A2 (Homo sapiens) (UniProt P05177); assay: Cytochrome panel assay with activity outcomes; settings: recombinant CYP, pro-luciferin dealkylation, luminescence, p450-cyp1a2; series mostly up to 57.1 µM
On the % scale 0 is the no-effect control and ±100 the full control effect.

Sequence of Cytochrome P450 1A2 (Homo sapiens) (P05177 whole entry, looked up): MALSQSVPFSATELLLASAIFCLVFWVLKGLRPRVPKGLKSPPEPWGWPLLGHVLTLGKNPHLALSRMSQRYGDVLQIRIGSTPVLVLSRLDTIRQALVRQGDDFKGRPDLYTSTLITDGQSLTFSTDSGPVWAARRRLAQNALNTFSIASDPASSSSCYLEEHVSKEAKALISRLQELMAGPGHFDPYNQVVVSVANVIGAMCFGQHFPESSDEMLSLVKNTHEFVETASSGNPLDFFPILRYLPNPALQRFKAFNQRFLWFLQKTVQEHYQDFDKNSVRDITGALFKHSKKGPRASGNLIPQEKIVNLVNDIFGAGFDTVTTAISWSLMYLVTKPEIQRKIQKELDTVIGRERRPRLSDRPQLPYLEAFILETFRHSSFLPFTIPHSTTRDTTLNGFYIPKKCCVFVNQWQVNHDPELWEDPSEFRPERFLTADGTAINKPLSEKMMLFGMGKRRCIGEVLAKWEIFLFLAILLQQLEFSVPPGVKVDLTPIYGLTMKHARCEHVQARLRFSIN

| Structure (SMILES) | activity, negative = inhibition | AC50 |
| --- | --- | --- |
| COc1ccc(C(=O)Oc2cc(/C=N/NS(=O)(=O)c3ccc(C)cc3)ccc2OC)cc1 |  | inactive |
| N#Cc1cccc(-c2cncnc2NCc2ccccc2)c1 |  | 5.01 µM (active) |
| COc1cc2ccccc2cc1C(=O)Nc1ccc(S(=O)(=O)Nc2cc(C)on2)cc1 |  | 25.1 µM (active) |
| O=c1c(-c2cc(F)cc(F)c2)nc2cnc(Oc3ccccc3)nc2n1C1CC1 |  | 2.51 µM (active) |
| CN(C)CCn1c(CO)nc2c1c(=O)n(C)c(=O)n2C | -6.02% [at 11.4 µM] (inactive) |  |
| COc1ccc(NC(=O)c2ncn[nH]2)cc1 |  | 11.2 µM (active) |
| CC[C@@H]1CN2CCc3cc(OC)c(OC)cc3[C@H]2C[C@@H]1C[C@H]1NCCc2cc(OC)c(OC)cc21 |  | inactive |
| N=C(N)N1CCc2ccccc2C1 |  | inactive |
| O=C1[C@H]2[C@H]3[C@H](O)[C@H](O)C/C(=N/OCc4ccccc4)[C@@H]3CC[C@@H]2C(=O)N1Cc1ccc2c(c1)OCO2 | -8.98% [at 11.4 µM] (inactive) |  |
| CC(C)(C)NC[C@H](O)COc1cccc2c1CCC(=O)N2 |  | inactive |
| Cc1ccc(CNC(=O)COC(=O)c2cnccn2)cc1 |  | 10 µM (active) |
| O=C(O)CCC(=O)N1CCC[C@H]1C(=O)O |  | inactive |
| CN(C)c1ncc2nc(-c3ccc(Cl)cc3)c(=O)n(C)c2n1 |  | 1.58 µM (active) |
| Cc1ccc(-c2cc(C(=O)NCc3ccco3)c3ccccc3n2)s1 |  | 6.31 µM (active) |
| C(=C\c1nnc(-c2cccs2)o1)/c1ccccc1 |  | 2.51 µM (active) |
| Cc1nc(SC2CC(=O)N(c3ccc([N+](=O)[O-])cc3)C2=O)nc2c1CCCC2 (configuration not stated) |  | inactive |
| Cc1ccc(S(=O)(=O)/N=C2/NC(=O)/C(=C/c3cccnc3)S2)cc1 |  | inactive |
| CCOC(=O)N1CCN(C(=O)c2ccc(Cl)c(S(=O)(=O)N3CCOCC3)c2)CC1 |  | 6.31 µM (active) |
| O=S(=O)(NC1CCN(Cc2ccccc2)CC1)c1cccc2cccnc12 |  | inactive |
| CCc1cc2c(nc1CC)CCN(CC/C(C)=N/OCC[C@@H]1C=C[C@H](OC(C)=O)[C@H](COC(C)=O)O1)C2 | -15.5% [at 11.4 µM] (inactive) |  |
| CCCCC[C@H](O)c1cccc(OCc2ccc3ccccc3n2)c1 |  | 0.794 µM (active) |
| COc1ccc(Cl)cc1N=Nc1ncc[nH]1 |  | 0.631 µM (active) |
| COCCCNC(=O)CN(c1ccc(OC)cc1)S(=O)(=O)c1ccc(NC(C)=O)cc1 |  | inactive |
| COc1ncc2nc(-c3cccs3)c(=O)n(CCC#N)c2n1 |  | 6.31 µM (active) |
| Clc1ccc(COC(Cn2ccnc2)c2ccc(Cl)cc2Cl)c(Cl)c1 (configuration not stated) |  | 1.26 µM (active) |

| Structure (SMILES) | activity, negative = inhibition | AC50 |
| --- | --- | --- |
| FC(F)(F)c1cccc(-c2nc3nc(Cl)c(Cl)nc3[nH]2)c1 |  | 0.398 µM (active) |
| Cc1ccccc1-c1ccc2ncnc(NC3CC3)c2c1 |  | 0.126 µM (active) |
| Cc1ccc(C(=O)Nc2ccc(C(=O)/C=C/c3cccs3)cc2)cc1 |  | inactive |
| COc1ccc(-n2c(=O)cnc3cnc(Oc4ccccc4)nc32)cc1 |  | 15.8 µM (active) |
| c1ccc([C@@H]2CN3CCSC3=N2)cc1 |  | inactive |
| Cc1ccccc1OCCNC(=O)c1ccccc1Sc1ccccc1C#N |  | 14.1 µM (active) |
| CC(=O)Nc1cccc(N2C(=O)CCC2=O)c1 |  | inactive |
| N#CCCn1c(=O)c(-c2cccs2)nc2cnc(Oc3cccc(Cl)c3)nc21 |  | 3.16 µM (active) |
| CCOC(=O)Nc1ccc2c(c1)OCO2 |  | 1.26 µM (active) |
| Cc1ccc(N=Nc2c(=O)[nH]n3c(C)cc(C)nc23)cc1 |  | 12.6 µM (active) |
| Cc1ccc(CC(=O)N2CC(C)OC(C)C2)cc1 (configuration not stated) |  | inactive |
| Cc1nn(-c2ccccc2)c(C)c1/C=N/NC(=O)c1cc(-c2ccc(Cl)s2)[nH]n1 |  | 14.1 µM (active) |
| NC(N)=NC(=O)Cc1c(Cl)cccc1Cl |  | inactive |
| CC12CCC(C(=O)O)(C/C1=N\O)C2(C)C (configuration not stated) |  | inactive |
| O=C(c1cccc(F)c1)N1CCC2(CCN(Cc3nccs3)CC2)CC1 |  | 1.58 µM (active) |
| COc1ccc(-c2cc(C(F)(F)F)n3nc(C(=O)NCc4ccco4)c(Cl)c3n2)cc1 |  | 3.55 µM (active) |
| NC(=S)N/N=C/c1ccccc1OCc1cccc(Cl)c1 |  | 2.24 µM (active) |
| O=C(CCn1c(=S)[nH]c2ccccc2c1=O)NCCCN1CCOCC1 |  | inactive |
| COc1ccc(/C=C(/C#N)C(=O)NC2CCCCC2)cc1Br |  | inactive |
| COC(=O)Cn1nc(-c2ccccc2)n(-c2ccccc2)c1=S |  | 15.8 µM (active) |
| CCN=C(N)CSS(=O)(=O)O | -10.1% [at 11.4 µM] (inactive) |  |
| COc1ccc(C(=O)N2CCC3(CCN(Cc4ccccc4OC)CC3)CC2)cc1 |  | inactive |
| O=C(c1csnn1)N1CCC2(CC1)CN(c1ccccc1)C2 |  | inactive |
| CC1=Nc2ccccc2/C1=C\c1nc(-c2ccc(C(F)(F)F)cc2)oc1O |  | 0.891 µM (active) |
| COCCn1c(=O)c(-c2ccc(Cl)cc2)nc2cncnc21 |  | 0.2 µM (active) |

| Structure (SMILES) | activity, negative = inhibition | AC50 |
| --- | --- | --- |
| COc1cccc(-c2cc3nc(-c4ccccc4)cc(N4CCC5(CC4)OCCO5)n3n2)c1 |  | 0.251 µM (active) |
| CC(C)[C@@H]1NC(=O)[C@H](CCCCN)NC(=O)[C@H](Cc2c[nH]c3ccccc23)NC(=O)[C@H](Cc2ccc(O)cc2)NC(=O)[C@H](C)N(C)C(=O)[C@H](Cc2ccccc2)NC1=O |  | inactive |
| Cc1ccc(C)c(N(CC(=O)NC2CCCC2)C(=O)c2cc3cc4cccc(C)c4nc3s2)c1 |  | inactive |
| COc1ccc(/C(C)=N/NC(=O)c2ccc(CSc3cccc4cccnc34)cc2)cc1OC |  | 11.2 µM (active) |
| Cc1[nH]c2c(C)ccc(C)c2c1CC(=O)O |  | 3.16 µM (active) |
| CC1=NS(=O)(=O)c2cc(Cl)ccc2N1 |  | 3.16 µM (active) and 2 µM (active) |
| Cc1ccc(Oc2cc(N3CCOCC3)nc(-c3ccccc3)n2)cc1 |  | 2.51 µM (active) |
| O=C(COc1ccc(Br)cc1)Nc1ccc([N+](=O)[O-])cn1 |  | 2 µM (active) |
| C[C@@H](CCc1ccc(O)cc1)NCCc1ccc(O)c(O)c1 |  | inactive |
| COc1cccc(Sc2cc(N3CCOCC3)nc(-c3ccccc3)n2)c1 |  | 2.51 µM (active) |
| CCn1c(-c2ccccc2Cl)nn(CC(=O)Nc2ccc(OC)cc2)c1=S |  | inactive |
| Cc1ccc(OCC(=O)NNC(=O)CCC(=O)NCc2ccccc2)cc1 |  | inactive |
| CCn1c2ccc(Cl)cc2c2nc3ccccc3nc21 |  | 0.501 µM (active) |
| O=C(O)CCC(=O)N1CCc2cc(S(=O)(=O)N3CCCCC3)ccc21 |  | inactive |
| Cc1c(O)c(=O)n(-c2ccccc2)n1C |  | inactive |
| O=c1c(-c2cccs2)nc2cnc(Oc3ccccc3)nc2n1C1CC1 |  | 2.51 µM (active) |
| COc1ccc(N2C(=O)CCC(C(=O)O)C2c2ccc(F)cc2)cc1 (configuration not stated) |  | inactive |
| O=C(c1ccncc1)N1CCC2(CCN(Cc3ccccc3)CC2)CC1 |  | inactive |
| CC(C)=CCc1c(C)nc2ccccc2c1C(=O)O |  | inactive |
| c1ccc(C(c2ccccc2)N2CCC3(CCNCC3)CC2)cc1 |  | inactive |
| CC[C@H]1C2=C3C(CC[C@H]4C(OCc5ccc(F)cc5C(F)(F)F)OC[C@](C)([C@@H]34)N(C(=O)OC(C)(C)C)C2)C(COC)C1COC (some centres not stated) |  | inactive |
| COc1cc(NS(=O)(=O)c2ccc(N)cc2)nc(OC)n1 |  | inactive |
| CSC1=N/C(=C\c2ccc3c(c2)OCO3)C(=O)S1 |  | 1 µM (active) |
| COc1ccc(NC(=O)CSc2nncn2C)c([N+](=O)[O-])c1 |  | 11.2 µM (active) |
| CCC(=O)N[C@@H]1CCc2cccc(OC)c2C1 |  | 12.6 µM (active) |

| Structure (SMILES) | activity, negative = inhibition | AC50 |
| --- | --- | --- |
| O=C(c1ccco1)N1CCC2(CC1)CN(Cc1cc(C(F)(F)F)cc(C(F)(F)F)c1)C2 |  | inactive |
| CCCCN(C(=O)Nc1ccc(OCC)cc1)C1CCN(C(C)=O)CC1 |  | inactive |
| CC1(C)CCCN(C(=O)c2coc(=O)c(Br)c2)C1 |  | inactive |
| COc1cccc(Nc2ncc3ncc(=O)n(C)c3n2)c1 |  | 1.58 µM (active) |
| CC(C)(CO[C@H]1C[C@H]2CC[C@@]1(C)C2(C)C)[N+](=O)[O-] | -17.1% [at 11.4 µM] (inactive) |  |
| CCOC(=O)c1ccc(Nc2nc(-c3cccnc3)nc3ccccc23)cc1 |  | 6.31 µM (active) |
| CN(C)c1ncc2nc(-c3ccccc3)c(=O)n(CCc3ccccc3)c2n1 |  | 20 µM (active) |
| CCOC(=O)N1CCN(C(=O)c2ccc3nc(SCc4ccc(F)cc4)n(C)c3c2)CC1 |  | inactive |
| CCOc1nc(NCCc2ccc(OC)c(OC)c2)nc(NC(C)(C)CO)n1 |  | 5.01 µM (active) |
| N=c1nc(N2CCCCC2)cc(N)n1O | -2.65% [at 25.6 µM] (inactive) |  |
| Cc1nc2cnc(N3CCN(C)CC3)nc2n(Cc2ccc(F)cc2)c1=O |  | inactive |
| CN1C(C(=O)Nc2ccccn2)=C(O)c2ccccc2S1(=O)=O |  | inactive and 20 µM (active) |
| Cc1ccc(S(=O)(=O)N2CCN(S(C)(=O)=O)C2)cc1 |  | inactive |
| Cc1cccc(CNc2ccnc(-c3ccccc3C(F)(F)F)n2)c1 |  | 6.31 µM (active) |
| O=C(N/N=C1\CCCc2ccccc21)c1ccc([N+](=O)[O-])cc1Cl |  | 15.8 µM (active) |
| COc1ccc2sc3ccccc3c(=O)c2c1OC |  | 3.55 µM (active) |
| C[C@H](CCC(=O)NCC(=O)O)[C@H]1CC[C@H]2[C@H]3[C@@H](C[C@@H](O)[C@]12C)[C@]1(C)CC[C@H](O)C[C@@H]1C[C@@H]3O |  | inactive |
| O=C(O)c1ccc(S(=O)(=O)N=Nc2c(O)[nH]c3ccccc23)cc1 | -11.7% [at 11.4 µM] (inactive) |  |
| Cc1cccc2c1OCC/C2=N\NC(=O)COc1ccccc1 |  | 2.51 µM (active) |
| Cc1noc(C)c1-c1cc(NCc2cccs2)ncn1 |  | 0.794 µM (active) |
| C[C@H]1CN(CCO)CCN1c1ccccc1 | -18.4% [at 11.4 µM] (inactive) |  |
| C#CCSc1nnc(-c2sc(-c3ccccc3)nc2C)n1C |  | 4.47 µM (active) |
